Results filed as inconclusive are left out. Where a structure was tested more than once in an assay, its records may differ in their call. The source made the active and inactive calls. Rule for the calls: active = hit-call score of the fitted dose curve at least 0.9, where 1 is the maximum; inconclusive = response in the unintended direction; inactive = score below 0.9.

Sequence of human Peroxisome Proliferator-activated Receptor delta (PPARd), PPARD (gene 5467) (Q03181 whole entry, looked up): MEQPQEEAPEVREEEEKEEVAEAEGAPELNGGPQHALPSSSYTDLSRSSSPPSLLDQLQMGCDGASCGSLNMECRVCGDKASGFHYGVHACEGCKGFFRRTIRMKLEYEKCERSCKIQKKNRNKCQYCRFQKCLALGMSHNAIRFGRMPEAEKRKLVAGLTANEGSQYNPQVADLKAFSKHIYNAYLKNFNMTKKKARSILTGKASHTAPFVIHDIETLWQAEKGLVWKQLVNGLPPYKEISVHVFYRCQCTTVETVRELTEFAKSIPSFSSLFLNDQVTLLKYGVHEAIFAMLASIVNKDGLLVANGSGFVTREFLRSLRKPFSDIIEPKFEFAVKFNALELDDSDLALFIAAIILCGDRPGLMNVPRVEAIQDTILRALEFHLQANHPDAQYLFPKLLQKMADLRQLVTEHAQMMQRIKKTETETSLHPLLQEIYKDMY

This assay concerns the target human Peroxisome Proliferator-activated Receptor delta (PPARd), PPARD (gene 5467) (UniProt Q03181). Briefly: ATG_PPARd_TRANS: Attagene TRANS-FACTORIAL HepG2 Assay for human Peroxisome Proliferator-activated Receptor delta (PPARd) (AID 2283002). Here is the method:
ATG_TRANS is a cell-based, multiplexed-readout assay that uses HepG2, a human liver cell line, with measurements taken at 24 hours after chemical dosing in a 24-well plate.ATG_PPARd_TRANS is one of 30 assay component(s) measured or calculated from the ATG_TRANS assay. It is designed to make measurements of mRNA induction, a form of inducible reporter, as detected with fluorescence intensity signals by Reverse transcription polymerase chain reaction (RT-PCR) and Capillary electrophoresis technology.Data from the assay component ATG_PPARd_TRANS was analyzed into 1 assay endpoint. This assay endpoint, ATG_PPARd_TRANS, was analyzed in the positive analysis fitting direction relative to DMSO as the negative control and baseline of activity. Using a type of inducible reporter, measures of mRNA for gain-of-signal activity can be used to understand the reporter gene at the transcription factor-level as they relate to the gene PPARD. Furthermore, this assay endpoint can be referred to as a primary readout, because this assay has produced multiple assay endpoints where this one serves a reporter gene function. To generalize the intended target to other relatable targets, this assay endpoint is annotated to the nuclear receptor intended target family, where the subfamily is non-steroidal.
Human liver HepG2 cells are transiently transfected with multiple reporter transcription units (MRTUs) in 6-well plates using FuGene 6 reagent (Roche; 3 ml FuGene/1 mg DNA). The MRTU constructs are regulated by a cis-regulating element (promoter). […] A major difference between the CIS and TRANS system is that in CIS activities of endogenous TFs are measured, whereas the TRANS assay evaluates changes in activities of exogenous, chimeric NR-Gal4 proteins. […] At the end of 24 hour incubation, total RNA was isolated using TriZol reagent (Invitrogen). The isolated RNA is then reverse-transcribed using oligo(dT) primer and Mo-MLV reverse transcriptase (Invitrogen) with DNAse I (Ambion) treatment for 30 min. The one-tenth of the produced cDNA was amplified by PCR using Taq DNA polymerase (Invitrogen) and two reporter sequence-specific primers. The PCR products were fluorescently labeled by primer extension with 6-arboxyfluorescein (6-FAM) 5'-labeled reporter sequence-specific primer (2 min at 95 C, 20 s at 68 C and 10 min at 72 C) and these products were digested with 5U of HpaI (New England Biolabs) for 2h at 37 C. The fragments were purified using Qiaquick PCR columns (Qiagen), analyzed on an ABI 3130xL genetic analyzer (Applied Biosystems) with peak positions identified by using a set of X-rhodamine (ROX)-labeled MapMarker1000 molecular weight standards (BioVentures). The raw capillary electrophoresis data was processed using Attagraph software (Attagene).
On to `c1ccc(NNc2ccccc2)cc1`, for which the call was inactive.

As to `N#CC(Br)Br`, the result was inactive. Same read-out and setting: the value for `COP(=S)(OC)SCN1C(=O)c2ccccc2C1=O` was “inactive”.

For the compound `CNC(=O)Oc1cccc2c1OC(C)(C)C2`, the compound was called inactive. As for `CCCCCCCCCCCCCN1CC(C)OC(C)C1` (stereo not given), the call was inactive. Same read-out and setting: the value for `ClC1=C(Cl)C2(Cl)C3C(Cl)C=CC3C1(Cl)C2(Cl)Cl` (stereo not given) was “inactive”. Turning to `O=C(Nc1ccccc1)c1ccccc1I`, the result was inactive. On the same count and under the same terms, the value for `Cc1ccc([N+](=O)[O-])cc1` was “inactive”.

Turning to `Clc1ccc(C(c2ccc(Cl)cc2)C(Cl)(Cl)Cl)cc1`, the outcome was inactive. Same read-out and setting: the value for `CO[C@@H]1[C@H](OC(=O)NC(=O)CCl)CC[C@]2(CO2)[C@H]1[C@@]1(C)O[C@@H]1CC=C(C)C` was “inactive”. For the compound `C[C@]12C=CC3=C4CCC(=O)C=C4CC[C@H]3[C@@H]1CC[C@@H]2O`, the compound was classed as inactive and the AC50 is 73.6 µM (active). For `CCN(CC)CCO`, the compound was called inactive.

As to `CC(O)CCO` (stereo not given), the call was inactive.

As to `COC(=O)Nc1nc2ccccc2[nH]1`, the compound was classed as inactive.

Regarding `Clc1ccc(Cl)c(Cl)c1`, the compound was called inactive. Same read-out and setting: the entry for `CN(C)C(=O)Nc1ccc(Cl)cc1` is “inactive”; for `CC(C)(OOC(C)(C)c1ccccc1)c1ccccc1` it is “inactive”; for `C1=Cc2cccc3cccc1c23` it is “inactive”.

Turning to `Nc1cc(Cl)cc(C(=O)O)c1Cl`, the outcome was inactive. Still for that read-out and setting: the value for `Cc1cc(N=Nc2ccccc2C)ccc1N` was “inactive”; that for `Oc1ccc2ccc3cccc4ccc1c2c34` was “inactive”. Still for that read-out and setting: the value for `ClCCOCCCl` was “inactive”; that for `CN(C)[C@@H]1C(=O)C(C(N)=O)=C(O)[C@@]2(O)C(=O)C3=C(O)c4c(O)cccc4[C@@](C)(O)[C@H]3C[C@@H]12` was “inactive”; that for `OCCCBr` was “inactive”. Same read-out and setting: the value for `OCCOCCO` was “inactive”; that for `CC(C)(C)C(O)(CCc1ccc(Cl)cc1)Cn1cncn1` (stereo not given) was “inactive”. For `Cn1cc(-c2ccccc2)c(=O)c(-c2cccc(C(F)(F)F)c2)c1`, the compound was classed as inactive. On the same count and under the same terms, the value for `O=[N+]([O-])c1ccc(Oc2ccc(Cl)cc2Cl)cc1` was “inactive”. The same measure, in the same setting: the entry for `CCOc1cccc(C2(N3CCN(c4ccccc4)CC3)CCC(C)CC2)c1` (stereo not given) is “inactive”; for `CCN(CC)N=O` it is “inactive”.

With `CCC12COCN1COC2`, the call was inactive. The same measure, in the same setting: the value for `O=C1CCCO1` was “inactive”. The same measure, in the same setting: the entry for `O=C(Oc1ccc(Br)cc1)N1CCN2CCC1CC2` is “inactive”; for `CCCCOC(=O)c1ccccc1C(=O)OCc1ccccc1` it is “inactive”; for `CCC[CH2][Sn]([Cl])([CH2]CCC)[CH2]CCC` it is “inactive”. The same measure, in the same setting: the entry for `COC(=O)c1ccccc1N` is “inactive”; for `CC(C)(C)OOC(=O)c1ccccc1` it is “inactive”. As to `c1ccc2c(c1)oc1ccccc12`, the compound was called inactive. Same read-out and setting: the entry for `CCCSC(=O)N(CCC)CCC` is “inactive”.

As a reminder, the AC50 is the concentration giving half of the maximal activity seen.

The values above are taken from PubChem BioAssay (EPA / NIEHS).
